# Source: PubChem BioAssay (National Center for Advancing Translational Sciences (NCATS))
# Compounds with a hit are over-represented: about 11% of the library has one in this group of screens.
# NIH3T3 tox: NIH 3T3 cell cytotoxicity; NIH 3T3 viability, CellTiter-Glo ATP luminescence, 48-72 h; Potency, µM (series often up to 96.7 µM), without a hit: at the highest dose activity change, negative = cytotoxicity, actives largely listed as inhibitors; hit rate 4.3% among 94,000; AID 1345082; note: nearly all actives have a fitted effect of over 55% in size
#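 First NIH 3T3 cells are plated at 400 cells/well; next compound is pinned in; then plates incubate 48 or 72 hr at 37 °C; finally CellTiter-Glo is added and luminescence read after 10 min.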
# HEK cytotox: cytotoxic compounds in HEK 293 cells; HEK 293 viability, ATP luminescence (CellTiter-Glo), 48-72 h; Potency, µM (highest dose often 115 µM), inactives show at the highest dose activity change, negative = cytotoxicity, usual class: inhibitors; hit rate 6.6% among 94,000; note: nearly all actives have a fitted effect of over 60% in size
#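 Cells seeded first (HEK 293, 250 cells/well), then compound added by pintool. Incubation ran 48 or 72 hr at 37 degree Celsius. CellTiter-Glo was added and luminescence imaged after 10 min at room temperature.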
# hNpr1 antagonist: blocks ANP-stimulated signaling of human Npr1 receptor. P16066. HEK293 hNpr1 GloSensor cGMP, ANP-stimulated luminescence. Potency, µM (series often up to 46.3 µM), inactives show at the top dose activity change, negative = inhibition, most hits filed as inhibitors. hit rate 1.6% among 76,000; calls by dose curve; note: nearly all actives have a fitted effect of over 60% in size
#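 Compound pre-incubated 30 min at room temperature on GloSensor-loaded HEK293 cells stably carrying hNpr1 and the pGS-40F cGMP biosensor. Stimulation uses hNppA at 0.1 nM final; luminescence is taken at baseline and 20 min post-agonist.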
# Luciferase inh: Photinus pyralis luciferase inhibition; P08659; purified P. pyralis luciferase, luminescence, biochemical; Potency, µM (highest dose often 115 µM), usual class: inhibitors; hit rate 2.5% among 76,000; AID 1347043; note: nearly all actives have a fitted effect of over 65% in size
# Target sequence (P08659 whole entry, looked up): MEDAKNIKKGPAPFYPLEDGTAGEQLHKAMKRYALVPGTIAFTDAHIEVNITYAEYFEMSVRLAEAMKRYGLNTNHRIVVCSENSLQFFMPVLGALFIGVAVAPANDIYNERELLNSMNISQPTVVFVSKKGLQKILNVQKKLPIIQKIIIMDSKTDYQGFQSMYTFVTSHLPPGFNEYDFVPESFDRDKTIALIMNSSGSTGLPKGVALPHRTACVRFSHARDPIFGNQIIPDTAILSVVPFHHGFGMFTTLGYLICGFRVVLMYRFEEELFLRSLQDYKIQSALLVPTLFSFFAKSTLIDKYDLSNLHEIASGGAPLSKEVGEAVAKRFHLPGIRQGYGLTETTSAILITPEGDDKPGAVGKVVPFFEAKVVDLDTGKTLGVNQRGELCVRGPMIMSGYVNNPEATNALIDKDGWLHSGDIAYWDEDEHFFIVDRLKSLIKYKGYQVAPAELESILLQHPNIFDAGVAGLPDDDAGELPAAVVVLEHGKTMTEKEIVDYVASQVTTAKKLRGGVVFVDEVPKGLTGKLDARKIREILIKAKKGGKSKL
#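 Inhibitors were tested against purified firefly luciferase in a biochemical, low-substrate format (both substrates at 10uM) and luminescence measured with a CCD imager.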
# An asterisk follows results filed as active; i = inactive; u = inconclusive; x = no result given; ! = a repeat was not active; [ ] = another dose, or the depositor's remark. Unless noted, calls come from the whole dose curve; as a rule, active = well fitted curve in the direction sought with a large enough effect; inconclusive = small, poorly fitted or top-dose-only effect, or another doubt; inactive = no such curve, though single readings can be large; an effect the other way counts as inactive or inconclusive. % is set by controls: 0 for no effect and ±100 for the full control effect; potency is the fitted concentration of half-maximal effect.
SMILES,NIH3T3 tox,HEK cytotox,hNpr1 antagonist,Luciferase inh
COc1ccc(C)cc1NC(=O)c1ccc2c(c1)C(O)CCCCCN2C (stereo not drawn),u,u,-17%,i
O=C(Nc1cccc(-c2ccc(N3CCOCC3)nn2)c1)Nc1ccccc1Cl,u,u,u,1.6µM*
Cc1noc2c(-c3cccnc3N(C)C)cc(-c3ccccc3)nc12,u,u,-1%[70.6 µM],i
COc1ccccc1CN1CCC2(CC1)OC(=O)N(Cc1ccccc1)C2(C)c1ccccc1 (stereo not drawn),u,50µM*,-12%,i
COC(=O)CNC(=O)N1CC[C@@H]2COC(=O)N(Cc3ccccc3)[C@@H]2C1,-12%,0%,x,x
CCn1cc(S(=O)(=O)NCCc2ncc(C)n2Cc2ccc(F)cc2)cn1,-19%,-6%,5%,i
Cc1ccc(CNC(=O)N2CCCC(Cc3noc(-c4ccccc4)n3)C2)cc1 (stereo not drawn),25µM*,28µM*,4%,i
O=C(c1nnc(COc2ccc(F)cc2)n1-c1ccccc1)N1CCC[C@@H]1C(c1ccccc1)c1ccccc1,6.3µM*,u,-8%,i
O=S1(=O)c2cccnc2OC(COc2ccccc2)CN1Cc1cccs1 (stereo not drawn),28µM*,u,x,x
O=C(Nc1ccccc1)c1nc2c(o1)CCN(Cc1cccs1)CC2,u,u,7.9µM*,u
CC1=C[C@@H](CO)[C@H](C(C)C)C[C@H]1CC(=O)N1CCN(c2ccccn2)CC1,u,100µM*,-8%[70.6 µM],u
COc1cccc(CC(=O)N2CCC3(CC2)CC(CC(=O)NCc2ccccc2)CCO3)c1 (stereo not drawn),-30%,u,x,x
CC(C)NC(=O)Cc1ccc(N(Cc2ccc(F)cc2)C(=O)c2ccco2)cc1,-15%,-15%,0%,i
C=CCC1(CO)CCCN(CC(=O)NCCc2ccc(Cl)cc2)C1 (stereo not drawn),-25%,u,-2%,i
O=C(c1cccc(OC(F)(F)F)c1)N1CCN(c2cc(-c3ccc(F)cc3)[nH]n2)CC1,35µM*,u,u,i
COc1cccc(C(=O)NC2CCCN(CCn3nc4n(c3=O)CCCC4)C2)c1 (stereo not drawn),-16%,i,x,x
COc1ccccc1CC(=O)Nc1ccc2ncnc(N3CCCC3)c2c1,-19%,u,-3%,i
Cc1ccc(-n2cccn2)c(CN2CCCC(CCC(=O)Nc3ccccc3F)C2)c1 (stereo not drawn),u,u,-12%,i
CCn1nc(C)cc1C(=O)N1Cc2cnn(Cc3ccc(F)cc3)c2C1,-19%,u,-22%,i
O=C(NCCN1CCCCC1)c1ccc(N2CC3CC(C2)[C@H]2CCCC(=O)N2C3)nc1 (stereo partly drawn),1%,0%,5%,i
CC(C)NC(=O)N1CCN(C(=O)c2nc3cccnc3n(CCc3ccccc3)c2=O)CC1,-4%,-3%,x,x
Cc1nc(C2CC(O)C2)cc(N2CCN(c3ccc(F)c(Cl)c3)CC2)n1 (stereo not drawn),u,18µM*,u,i
COc1ccc(C(=O)N[C@H]2CC[C@]3(C)CC[C@@H]4[C@H](OC(=O)[C@H]4C)[C@H]3[C@@H]2C)cc1,-10%[174 µM],4%[172 µM],2%[70.6 µM],i
COc1ccc(-c2cc(N3CCCC(NC(=O)c4cccc(N(C)C)c4)C3)n[nH]2)cc1 (stereo not drawn),u,u,-17%,16µM*
C=CCNC(=O)c1cnn2ncccc12,-10%[174 µM],i,-5%[70.6 µM],50µM*
SMILES,NIH3T3 tox,HEK cytotox,hNpr1 antagonist,Luciferase inh
Cn1cc(-c2cc(=O)c3ccnc(-c4cccc5[nH]ccc45)c3o2)cn1,u,u,1%[70.6 µM],i
Cc1ccc(C2NC(=O)N(CC(=O)Nc3cc(F)cc(F)c3)C3=C2C(=O)OC3)cc1 (stereo not drawn),u,u,-26%,i
Cc1ccc(NC(=O)c2ccc3oc(-c4cccnc4)nc3c2)cc1,-37%[138 µM],-16%[172 µM],x,x
COCCN1C(=O)CCc2cc(NC(=O)c3ccc(C)cc3C)ccc21,u,u,0%,40µM*
CCN(Cc1ccncc1)C(=O)CCC1CCN(S(=O)(=O)c2ccccc2)CC1,u,u,-18%,i
COc1ccc(C2Cn3cnc(C(=O)N4CCC(C(=O)Nc5ccc(F)c(F)c5)CC4)c3CO2)cc1 (stereo not drawn),-5%,-2%,-12%,i
C#CCNC(=O)c1ccc2nc(-c3cccnc3)oc2c1,-10%[138 µM],-21%[172 µM],x,x
COc1ccnc(-c2nnc3ccc(N(C)c4ccccc4)nn23)c1,20µM*,45µM*,-13%[70.6 µM],i
O=C(CC1CCOCC1)Nc1ccc(OC(F)(F)F)cc1,-14%,-18%,-13%,u
CCN1C(=O)C2(CCN(S(=O)(=O)c3ccc(Cl)cc3C)CC2)c2ccccc21,u,10µM*,-19%,i
CC(=O)Nc1ccc(C(=O)NC2CCN(c3cc(-c4cccs4)[nH]n3)C2)cc1 (stereo not drawn),-13%,-2%,-14%,i
CCC(C)NC(=O)C1CCCN1C(=O)c1cccc(-c2cccnc2)c1 (stereo not drawn),-6%,-1%,x,x
COc1ccc(/C=C/CN2CCC(CCC(=O)Nc3ccccc3Cl)CC2)cc1,79µM*,u,1%,i
O=C(Nc1cccnc1)c1ccnc(-c2nnc3ccc(N4CCOCC4)nn23)c1,100µM*,-10%[172 µM],9%[70.6 µM],i
O=C(c1ccccc1F)N1CCCC(C(=O)N2CCC(c3nc4ncccc4[nH]3)C2)C1 (stereo not drawn),-5%,i,x,x
c1ccc(CCN2CCNc3cc(N4CCN(c5ccccn5)CC4)ncc3C2)cc1,28µM*,50µM*,-4%[70.6 µM],i
COc1ccc(S(=O)(=O)NC[C@@H]2C=C(C)[C@H](CC(=O)N3CCN(c4ccccn4)CC3)C[C@H]2C(C)C)cc1,8.9µM*,u,-17%,i
CC1=NS(=O)(=O)N(C)C=C1C(=O)OCc1nc(-c2cccc(F)c2)no1,-24%,u,u,i
O=C(COc1ccc(F)cc1)N1CCCN(c2cc(-c3ccc(Br)cc3)[nH]n2)CC1,u,45µM*,u,i
CC1=C[C@@H](CN(C)CCO)[C@H](C(C)C)C[C@H]1Cc1nnc(-c2ccc(C)cc2)o1,u,89µM*,-2%[70.6 µM],i
COCC(=O)N1CC(N2C(=O)c3c(c(C)nn3-c3ccccc3)C2C)C1 (stereo not drawn),-18%,3%,x,x
Cc1ccc(C(=O)N2CCCN(c3cc(-c4ccc(C)c(C)c4)[nH]n3)CC2)cc1C,u,35µM*,-11%,i
COC(=O)N1CCCN(c2ccc3nnc(C)n3n2)CC1,-27%[138 µM],-3%[172 µM],x,x
O=C1[C@H]2CN(Cc3ccc(F)c(Cl)c3)C[C@H]2C(=O)N1Cc1ccc2c(c1)OCO2,u,35µM*,-18%,i
Cn1c([C@H]2CCN(Cc3ccc(F)c(F)c3)C2)nc2ccccc21,u,50µM*,-16%[70.6 µM],i
O=C(NCCc1ccc(Cl)cc1)c1ccc2nnc(-c3cccc(C(F)(F)F)c3)n2c1,22µM*,u,x,x
CN1c2cccnc2CN(C2CCCCC2)CC[C@H]1CO,-7%[230 µM],-1%[230 µM],1%[70.6 µM],i
